Here are results for 40 molecules from PubChem BioAssay (NCI).

The panel holds about 83,000 compounds, 20% with a hit somewhere; the sample as a whole holds those more often.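 Testing used 96-well plates and a 48-hour single-concentration exposure. Example: -40 means 40% of the starting cells died.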 Values without a mark were called inactive. Calls of active or inactive are those of the source. How the source made its calls: active means growth percent below 10; inactive means the rest.

The subject of the test is HL-60(TB) leukemia. Description: NCI-60 one-dose screen, 48 h (100 = growth as untreated, 0 = no growth, -100 = all killed). The note with it: 10 µM unless noted.
Regarding `COc1ccc2nc(-c3c(-c4ccccc4)nc4ncccn34)[nH]c2c1`, the growth was 98%. As for `c1ccc(CSc2ncnc3nc[nH]c23)nc1`, the growth was 96.4%. On to `COc1ccc(-c2nc(SCC(=O)Nc3ccc(C(C)=O)cc3)[nH]c(=O)c2C#N)cc1`, for which the growth is 88.2%.

On to `Cc1ccc(NC(=O)c2sc3nc4c(cc3c2N)C(=O)CCC4)cc1`, for which the growth was 110%.

For `N#Cc1c(-c2cccc(F)c2)cc(-c2ccc(Br)s2)[nH]c1=O`, the growth is 67%. The result for `C/C(=N\O)c1ccc(NC(=O)CSc2nnc(-c3cc(-c4ccc(S(N)(=O)=O)cc4)nc4ccccc34)n2-c2ccccc2)cc1` reads 24.1%; that for `Cc1cc(Cl)ccc1Nc1nc(C(F)(F)F)ccc1C(=O)N/N=C/c1cccc(O)c1`, 4.08% (active); that for `CC1(C)C(N(O)C(=O)Nc2ccc(Cl)cc2)N(c2ccc(Cl)cc2)C(=O)N1CC(=O)N/N=C/C=C/c1ccc([N+](=O)[O-])o1` (stereo not given), -36% (active). In the case of `COc1cccc(NC(=O)c2cccc(C3CCc4c(cc(OC)c(OC)c4OC)O3)c2)c1` (stereo not given), the growth was 44.2%.

Regarding `COc1cc(C2CC(c3ccc(C)cc3)=NN2C=O)ccc1Oc1ccnc2cc(Cl)ccc12` (stereo not given), the growth is 94.8%. For `N=c1c2c(-c3ccccc3)c(-c3ccccc3)oc2ncn1NC(=O)c1cccnc1`, the growth is 99.7%. The result for `CCC1N=C(N)N=C(N)N1c1ccc(Cl)cc1` (stereo not given) reads 75.4%; that for `C=C1C(=O)O[C@H]2[C@H]1CC/C(COC(=O)/C=C\C(=O)NCc1ccc(Cn3c(=O)sn(CCCCC)c3=O)cc1)=C\CC[C@@]1(C)O[C@@H]21`, -17.6% (active); that for `Cc1ccc(-c2cc(-c3ccccc3)n(-c3ccccc3)n2)cc1`, 98.5%. Take `CNc1nc(C)c(-c2nc(Nc3cccc(S(N)(=O)=O)c3)ncc2F)s1`: the growth was -47.9% (active). Regarding `Cn1c(=O)c2[nH]c(SCC(=O)Nc3ccc(C(=O)/C=C/c4ccccc4Cl)cc3)nc2n(C)c1=O`, the growth is 98.6%. The result for `Nc1nc2c(c3cnccc13)C(c1ccc(Cl)c(Cl)c1)Cc1cnccc1-2` (stereo not given) reads -16.5% (active). The result for `O=C(Nc1ccc(-n2ccc3c(NC(=O)c4ccccc4)ncnc32)cc1)Nc1ccc(Cl)c(C(F)(F)F)c1` reads 15.3%; that for `Cn1ccnc1C(=O)/C=C/c1ccc(CC(=O)Nc2ccc(F)cc2)cc1`, 18.8%; that for `NC(=O)c1c(NC(=O)c2ccc3c(c2)OCO3)sc2c1CCC(=O)C2`, -58.3% (active). The result for `Cn1cc(Nc2nccc(-c3ccc(N4CCCC4)c(C#N)c3)n2)cn1` reads -17.8% (active); that for `C=C(C)C(=O)Nc1ccc(NC(C)C)cc1`, 129%; that for `O=C(CCCCN1CCOCC1)Nc1ccc(Cn2nnc3c2C(=O)c2nnn(Cc4ccc(NC(=O)CCCCN5CCOCC5)cc4)c2C3=O)cc1`, -28.4% (active). As to `COc1cc(NC(=O)c2cc(O)c(C/C=C(\C)CCC=C(C)C)c(O)c2)cc2c1O[C@]1(C)CC[C@@H](O)C(C)(C)[C@H]1C2`, the growth was -7.34% (active). The result for `O=C1c2cc3c(cc2-c2c1c1ccc(F)cc1c(=O)n2CCCN1CCOCC1)OCO3` reads 13.7%.

As to `CN1C(=O)C(C2=NNC(c3ccccc3C(=O)O)C2)C(=O)N(C)C1=O` (stereo not given), the growth is 95.5%.

Consider `CCOC(=O)c1c2c(cn1Cc1ccccc1)-c1oncc1CC2`, for which the growth was 98.6%. The result for `COc1ccc(-c2csc(NC(=O)CN3CCN(CCO)CC3)n2)cc1NS(=O)(=O)c1cccc2c(N(C)C)cccc12` reads 93.8%.

On to `CCCC(O)Cn1ncc(C(=O)OCC)c1NC(=O)NCc1cccc(F)c1` (stereo not given), for which the growth is 59.2%.

Take `C=C(C)[C@@H]1CC[C@]2(C)[C@H](CC[C@@H]3[C@@H]([C@@](C)(O)CCC=C(C)C)CC[C@]32C)[C@@]1(C)CCC(=O)O`: the growth was -24.1% [100 µM] (active). For `Cc1ccc(N=Nc2ccccc2)cc1`, the growth is 85.8%. The result for `O=C1/C(=C/c2ccc(Cl)c(Cl)c2)CN(C(=O)CCN2CCC(=NO)CC2)C/C1=C\c1ccc(Cl)c(Cl)c1` reads -16% (active); that for `Cc1cc(C)nc(SC2=C(Nc3ccc(C)c(Cl)c3)C(=O)N(Cc3ccccc3)C2=O)n1`, 26.1% [30 µM]. The result for `C#CCOc1cccc(-c2ncc3cc(NC(=O)CCl)ccc3n2)c1` reads 14.3%; that for `CC(=O)[C@@H]1CC[C@]2(COS(=O)(=O)c3ccc(C)cc3)CC[C@]3(C)[C@H](CC[C@@H]4[C@@]5(C)CCCNC(C)(C)[C@@H]5CC[C@]43C)[C@@H]12`, 28.1%. Consider `O=C1NC(=Nc2ccc(O)cc2)S/C1=C\c1cccc(Cl)c1`, for which the growth was 22.9%. Turning to `CC1CCC2C(C)(C)C3CC12CC1OC13C` (stereo not given), the growth was 125%. Consider `CCOC(=O)C1=C(c2ccccc2)N=C2N(c3ccccc3)N=C(C(C)=O)N2C1c1ccc(F)cc1` (stereo not given), for which the growth was 89.8%. As for `COC1=CC(c2ccc[nH]2)=N/C1=C\c1[nH]c(C)c(C(=O)CCC(=O)Oc2ccc3c(c2)CCC2C3CC[C@]3(C)C(=O)CC[C@@H]23)c1C` (stereo not given in full), the growth was 79.8%. The result for `CCNc1cc(S(=O)(=O)O)ccc1C` reads 93.8%.
